This passage reports growth results from PubChem BioAssay (NCI).

Molecules are shown by their SMILES. Compounds without any hit were thinned out: in the full panel of roughly 83,000, 20% have a hit.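 Interpretation: 100, growth as untreated; towards 0, rising growth inhibition; 0, no net growth; 0 to -100, cell death. Compounds scoring below 10 were considered active.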 Unmarked numbers belong to inactive results. Calls of active or inactive are those of the source.

This assay concerns MDA-MB-468 breast. Kind of assay: NCI-60 one-dose screen, 48 h (100 = growth as untreated, 0 = no growth, -100 = all killed). Conditions: 10 µM unless noted.
In the case of `C=CCSc1nnc(-c2ccc(C(C)(C)C)cc2)n1-c1cccc(C(F)(F)F)c1`, the growth is 21.5%. As for `COc1ccc(OCC(CO)N2CCN(c3ccccc3)CC2)cc1` (stereo not given), the figure is 99.6%. In the case of `O=C(C[P+](c1ccccc1)(c1ccccc1)c1ccccc1)C[P+](c1ccccc1)(c1ccccc1)c1ccccc1` it was -33.8% (active); in that of `CC1=C(C)C(=O)C(Nc2ccc3c(c2)OCO3)=C(Br)C1=O`, 36.3%. In the case of `CC1=C2[C@@H](CC1)[C@]1(C)O[C@@](C3CCCCC3)(C[C@H]1OC(=O)CO)[C@H]2OC(=O)/C=C/c1ccccc1` it was 87.6%; in that of `CSC(=S)N/N=C(\C)c1ccccn1`, -19.5% (active); in that of `CN1CCN(CCCNC(=O)c2c3c(n4ccccc24)C(=O)c2ncccc2C3=O)CC1`, -59.9% (active). `Nc1cc(C(=O)N/N=C\c2ccc(OC(F)F)c(OC3CCCC3)c2)nn1CC(O)c1ccccc1` (stereo not given): the growth was 106%. In the case of `Cc1cnc(C(=O)Nc2nc3ccc(S(=O)(=O)Nc4ccc(C5(C(F)(F)F)CC5)cc4)cc3[nH]2)cn1` it was -26.2% (active); in that of `O=S1(=O)OC(c2cc(Cl)c(O)c(Br)c2)(c2cc(Cl)c(O)c(Br)c2)c2ccccc21`, 118%; in that of `COC(=O)c1nc(=S)[nH]c(C(=O)OC)c1C(=O)c1ccc(Cl)c(Cl)c1`, 105%. In the case of `N=c1c2cc(-c3ccccc3)oc2ncn1/N=C/c1ccc(Cl)cc1` it was 88.2%; in that of `CCCCC(=O)Nc1ncc(Cc2ccc(Cl)cc2)s1`, 26.2%. As for `CCCC(=O)Oc1ccc(/C(=C(\C)c2ccccc2)c2ccc(OCCN(CC)CC)cc2)cc1`, the figure is 62.4%. Turning to `N#Cc1c(-c2ccccc2)nc(SCC(=O)Nc2nc(-c3ccc(Cl)cc3)cs2)[nH]c1=O`, the growth is 85.7%. For `COc1ccc(C2CCCCC2=O)cc1` (stereo not given), the growth was 109%. As for `COc1ccc2c3c(c4ccccc4cc13)C(=O)N(CCN(C)CCN)C2=O`, the figure is -76.5% (active). As for `O=C1/C(=C/c2ccc(O)cc2O)N=C2SCCCN12`, the figure is 96.1%; as for `C=C(C)[C@@H]1CC[C@]2(C(=O)O)CC[C@]3(C)[C@H](CC[C@@H]4[C@@]5(C)C[C@@H](CC#Cc6ccc(Br)cc6)C(=O)C(C)(C)[C@@H]5CC[C@]43C)[C@@H]12`, 6.26% (active). In the case of `CN(C)CCNc1nc2ccccc2c2c(=O)c3cc(F)ccc3sc12` it was -28.1% (active); in that of `O=c1[nH]c2cc(O)ccc2n2cc3c(F)cccc3c12`, 28.7%.

On to `Cc1ccc(S(=O)(=O)NCCCNc2nccc(-c3c(-c4cccc(F)c4)nc4occn34)n2)cc1`, for which the growth was 55.6%. In the case of `CC(C)=C(NC(=O)c1ccccc1)C(=O)O` it was 88.5%. Regarding `CC[C@H](C)[C@@H](C(=O)OC)n1cc(CNC(=O)[C@@H](Cc2ccccc2)NC(=O)OCc2ccccc2)nn1`, the growth was 99%.

Regarding `COc1cc(/C=C/C(=O)c2ccc(Nc3nc(Nc4ccccc4)nc(Nc4ccc(Cl)cc4)n3)cc2)cc(OC)c1OC`, the growth was 76.3%.

`COc1ccc(N=C2NN=C(c3c[nH]c4ccccc34)CS2)cc1OC`: the growth is 10.5%. As for `NC(=N\N=C/Cc1ccccc1)/C(N)=N\N=C\Cc1ccccc1`, the figure is 112%. As to `CN(C)CCN1CCN(c2ncccc2C2Nc3ccccc3-n3cccc32)CC1` (stereo not given), the growth is 109%. In the case of `c1ccc2c3c([nH]c2c1)C(c1ccc(C2NCCc4c2[nH]c2ccccc42)cc1)NCC3` (stereo not given) it was -83.2% (active); in that of `C#CCOc1ccc(/C=N\Nc2nc(-c3ccc(C)cc3)cs2)cc1OC`, 70.7%. In the case of `O=C1CCC(NC(=S)Nc2ccccc2)N1` (stereo not given) it was 112%. As for `CS(=O)c1nccc(-c2c(-c3ccc(F)c(OCc4ccccc4)c3)nc3sccn23)n1` (stereo not given), the figure is -19.4% (active). `COc1nc(N(C)O)nc(N(C)O)n1`: the growth was 29.4%.

On to `Cc1ccccc1NC(=O)c1sc2nc3c(cc2c1N)CCCC3`, for which the growth was 11.8%.

`COc1ccc(CCN2C(=O)CCSC2=S)cc1`: the growth is 10.7%.

Regarding `CCn1cc(C(=O)N/N=C/c2cccs2)c(=O)c2cc(F)c(N3CCNC(C)C3)c(F)c21` (stereo not given), the growth is 55.1%.

For the compound `Cc1cccc(NC(=O)c2sc3nc4c(cc3c2N)CCC4)c1C`, the growth is 10.6%.

Take `COc1ccc(-c2no[n+]([O-])c2Nc2ccccc2Br)cc1`: the growth was 93.3%. `O=Cc1ccc2nc(C(Cl)(Cl)Cl)ccc2c1`: the growth is 95.2%. In the case of `Cc1cccc2c3c(sc12)C(c1ccc(Cl)cc1)C(C#N)=C(/N=C/c1ccc(Cl)cc1)O3` (stereo not given) it was 10.9%.
